Measured values from the supplement of paper PMC11732987, “Enantioselective OTUD7B fragment discovery through chemoproteomics screening and high-throughput optimisation” (Communications Chemistry, 2025).

Key:
Assay in all cases: log2 ratio of Biotin-Ahx-Ub-VS probe labelling (fragment/DMSO); higher = less target engagement (more negative = stronger competition), active = hit call of the paper (q ≤ 0.05, log2 ratio ≤ -1)
Settings in all cases: compound concentration: 200 uM; treatment time: 3 h
USP42 = target: T1, USP42 (UniProt Q9H9J4)
T1 sequence (whole entry): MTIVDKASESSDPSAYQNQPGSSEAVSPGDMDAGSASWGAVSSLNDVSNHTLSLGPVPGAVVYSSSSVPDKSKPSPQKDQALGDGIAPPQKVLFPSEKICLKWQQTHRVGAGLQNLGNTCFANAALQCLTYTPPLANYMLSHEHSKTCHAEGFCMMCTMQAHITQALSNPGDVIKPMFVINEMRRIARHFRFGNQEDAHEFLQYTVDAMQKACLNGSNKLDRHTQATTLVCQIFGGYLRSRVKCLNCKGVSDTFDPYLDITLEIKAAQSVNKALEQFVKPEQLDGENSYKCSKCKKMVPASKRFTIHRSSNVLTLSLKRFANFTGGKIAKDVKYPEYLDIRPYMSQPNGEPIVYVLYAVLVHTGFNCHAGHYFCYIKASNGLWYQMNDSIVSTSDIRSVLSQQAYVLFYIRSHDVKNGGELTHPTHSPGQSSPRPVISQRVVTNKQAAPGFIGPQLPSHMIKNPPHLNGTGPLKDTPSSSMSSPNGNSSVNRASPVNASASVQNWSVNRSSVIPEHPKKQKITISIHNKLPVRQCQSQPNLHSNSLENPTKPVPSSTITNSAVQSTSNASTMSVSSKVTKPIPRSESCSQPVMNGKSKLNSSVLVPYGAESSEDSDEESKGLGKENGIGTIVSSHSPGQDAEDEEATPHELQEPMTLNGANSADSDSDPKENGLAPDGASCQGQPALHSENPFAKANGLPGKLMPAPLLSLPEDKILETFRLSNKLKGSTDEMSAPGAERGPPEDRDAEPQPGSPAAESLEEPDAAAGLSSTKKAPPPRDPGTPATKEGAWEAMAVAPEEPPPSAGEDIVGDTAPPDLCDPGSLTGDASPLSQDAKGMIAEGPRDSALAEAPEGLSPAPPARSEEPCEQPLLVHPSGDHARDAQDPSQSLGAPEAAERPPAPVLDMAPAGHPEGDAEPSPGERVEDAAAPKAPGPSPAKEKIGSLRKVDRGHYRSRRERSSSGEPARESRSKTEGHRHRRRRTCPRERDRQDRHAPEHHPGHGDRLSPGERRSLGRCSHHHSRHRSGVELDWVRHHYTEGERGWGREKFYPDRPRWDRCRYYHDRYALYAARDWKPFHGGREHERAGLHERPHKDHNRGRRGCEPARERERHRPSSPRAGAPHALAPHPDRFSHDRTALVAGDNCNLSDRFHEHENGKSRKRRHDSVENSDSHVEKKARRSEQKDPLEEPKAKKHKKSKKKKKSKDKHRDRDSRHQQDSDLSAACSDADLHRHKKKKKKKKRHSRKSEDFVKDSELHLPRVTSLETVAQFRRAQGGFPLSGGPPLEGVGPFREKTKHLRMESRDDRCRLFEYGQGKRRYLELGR
How it was run: (§1)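 HEK293T lysate (495 µg per sample, in Tris/CHAPS/IGEPAL buffer with protease inhibitors) was exposed in triplicate for 3 h to fragment at 200 µM or to vehicle, then to Biotin-Ahx-Ub-VS at 0.5 µM final for 1 h. Labelled DUBs were enriched on NeutrAvidin, digested with LysC and trypsin, and analysed by diaPASEF LC-MS/MS. Spectronaut label-free quantities were normalised to the global median, and values are average log2 ratios of fragment over vehicle from an unpaired t-test. Only proteins with ≥2 unique peptides were used.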

USP46 = USP46 (UniProt P62068)
How it was run: as §1

USP47 = target: T2, USP47 (UniProt Q96K76)
T2 sequence (whole entry): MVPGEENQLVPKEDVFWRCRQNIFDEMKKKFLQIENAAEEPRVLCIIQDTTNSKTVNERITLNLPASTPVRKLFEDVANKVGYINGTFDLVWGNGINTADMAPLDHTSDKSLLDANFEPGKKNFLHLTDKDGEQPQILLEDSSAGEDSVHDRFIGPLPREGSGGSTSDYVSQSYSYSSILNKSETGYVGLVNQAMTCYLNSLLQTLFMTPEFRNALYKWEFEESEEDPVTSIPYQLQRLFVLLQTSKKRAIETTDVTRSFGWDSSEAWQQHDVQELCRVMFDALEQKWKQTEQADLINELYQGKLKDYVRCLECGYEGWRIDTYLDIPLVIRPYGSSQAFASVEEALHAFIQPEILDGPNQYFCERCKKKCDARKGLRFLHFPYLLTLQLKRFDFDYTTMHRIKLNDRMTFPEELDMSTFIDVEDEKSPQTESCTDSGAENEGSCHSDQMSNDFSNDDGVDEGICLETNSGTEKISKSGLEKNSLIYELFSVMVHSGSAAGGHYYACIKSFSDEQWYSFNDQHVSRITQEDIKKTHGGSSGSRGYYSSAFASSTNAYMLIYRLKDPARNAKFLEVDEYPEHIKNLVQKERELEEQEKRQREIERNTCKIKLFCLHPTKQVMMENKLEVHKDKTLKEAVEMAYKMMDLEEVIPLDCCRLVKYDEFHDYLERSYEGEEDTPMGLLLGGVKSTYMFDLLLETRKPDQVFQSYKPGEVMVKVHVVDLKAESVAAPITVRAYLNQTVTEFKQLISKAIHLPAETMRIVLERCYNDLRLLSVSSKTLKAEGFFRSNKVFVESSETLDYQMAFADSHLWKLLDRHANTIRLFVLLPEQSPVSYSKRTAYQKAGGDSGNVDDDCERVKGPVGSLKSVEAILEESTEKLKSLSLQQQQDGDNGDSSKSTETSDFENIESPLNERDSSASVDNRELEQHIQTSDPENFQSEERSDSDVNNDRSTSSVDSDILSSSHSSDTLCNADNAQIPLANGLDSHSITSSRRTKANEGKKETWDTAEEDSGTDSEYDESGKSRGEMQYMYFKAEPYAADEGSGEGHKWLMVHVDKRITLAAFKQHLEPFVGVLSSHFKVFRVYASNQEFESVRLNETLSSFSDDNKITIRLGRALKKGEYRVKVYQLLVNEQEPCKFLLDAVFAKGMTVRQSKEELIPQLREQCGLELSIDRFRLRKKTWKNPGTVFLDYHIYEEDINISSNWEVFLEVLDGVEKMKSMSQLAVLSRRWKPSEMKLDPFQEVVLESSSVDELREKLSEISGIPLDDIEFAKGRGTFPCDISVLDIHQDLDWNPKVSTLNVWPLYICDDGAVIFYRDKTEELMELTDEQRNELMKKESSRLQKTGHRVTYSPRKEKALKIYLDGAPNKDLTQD
How it was run: as §1

USP48 = target: T3, USP48 (UniProt Q86UV5)
T3 sequence (whole entry): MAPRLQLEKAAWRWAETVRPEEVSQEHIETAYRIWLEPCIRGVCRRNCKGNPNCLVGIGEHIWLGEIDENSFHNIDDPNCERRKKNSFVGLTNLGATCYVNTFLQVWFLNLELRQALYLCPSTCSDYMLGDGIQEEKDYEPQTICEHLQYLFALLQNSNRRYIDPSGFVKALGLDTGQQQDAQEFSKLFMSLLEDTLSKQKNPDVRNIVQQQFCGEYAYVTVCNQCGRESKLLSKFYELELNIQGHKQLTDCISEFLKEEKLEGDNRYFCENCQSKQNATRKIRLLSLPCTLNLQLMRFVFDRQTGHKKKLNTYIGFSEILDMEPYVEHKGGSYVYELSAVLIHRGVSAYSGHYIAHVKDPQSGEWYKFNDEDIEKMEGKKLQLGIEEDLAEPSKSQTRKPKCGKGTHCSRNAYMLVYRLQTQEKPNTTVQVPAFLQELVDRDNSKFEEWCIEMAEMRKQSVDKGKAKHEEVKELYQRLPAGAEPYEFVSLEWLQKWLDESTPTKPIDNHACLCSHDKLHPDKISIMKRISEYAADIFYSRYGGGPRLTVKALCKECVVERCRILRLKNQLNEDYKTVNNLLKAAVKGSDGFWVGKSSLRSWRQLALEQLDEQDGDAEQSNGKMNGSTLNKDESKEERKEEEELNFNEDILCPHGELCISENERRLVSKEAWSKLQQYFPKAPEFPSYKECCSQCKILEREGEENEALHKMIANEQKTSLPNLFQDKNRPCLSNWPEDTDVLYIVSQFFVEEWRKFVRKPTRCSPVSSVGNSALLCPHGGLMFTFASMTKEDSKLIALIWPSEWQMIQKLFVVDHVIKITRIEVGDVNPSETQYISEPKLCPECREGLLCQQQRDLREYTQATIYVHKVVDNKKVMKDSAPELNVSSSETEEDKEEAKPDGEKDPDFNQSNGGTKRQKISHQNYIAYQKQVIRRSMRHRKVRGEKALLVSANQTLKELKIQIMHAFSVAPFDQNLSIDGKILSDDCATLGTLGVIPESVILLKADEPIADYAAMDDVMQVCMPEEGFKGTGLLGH
How it was run: as §1

USP5 = target: T4, USP5 (UniProt P45974)
T4 sequence (whole entry): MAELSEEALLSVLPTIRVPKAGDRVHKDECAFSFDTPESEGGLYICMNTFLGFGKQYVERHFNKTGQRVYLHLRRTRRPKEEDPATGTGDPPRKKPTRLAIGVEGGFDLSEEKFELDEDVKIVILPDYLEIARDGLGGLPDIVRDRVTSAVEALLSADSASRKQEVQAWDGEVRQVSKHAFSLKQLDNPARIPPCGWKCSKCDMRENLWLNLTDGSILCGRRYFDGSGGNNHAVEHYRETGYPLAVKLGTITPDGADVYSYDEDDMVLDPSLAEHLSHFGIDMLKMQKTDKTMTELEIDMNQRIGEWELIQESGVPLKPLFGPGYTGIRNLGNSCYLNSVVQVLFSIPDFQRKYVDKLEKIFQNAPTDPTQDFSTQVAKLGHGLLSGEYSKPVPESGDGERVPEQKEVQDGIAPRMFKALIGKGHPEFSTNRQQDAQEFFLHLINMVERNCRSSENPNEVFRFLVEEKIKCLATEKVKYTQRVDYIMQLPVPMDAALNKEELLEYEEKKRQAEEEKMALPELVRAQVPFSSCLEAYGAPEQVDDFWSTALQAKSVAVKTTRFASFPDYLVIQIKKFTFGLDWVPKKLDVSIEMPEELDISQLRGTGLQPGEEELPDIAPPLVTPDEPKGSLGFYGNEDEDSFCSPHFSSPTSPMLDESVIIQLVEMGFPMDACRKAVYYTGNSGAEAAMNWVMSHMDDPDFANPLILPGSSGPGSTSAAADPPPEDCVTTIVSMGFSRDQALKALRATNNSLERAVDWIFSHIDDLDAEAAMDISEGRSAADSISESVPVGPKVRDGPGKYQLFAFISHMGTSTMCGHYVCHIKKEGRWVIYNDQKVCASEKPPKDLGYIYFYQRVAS
How it was run: as §1

USP54 = USP54 (UniProt Q70EL1)
How it was run: as §1

USP7 = USP7 (UniProt Q93009)
How it was run: as §1

USP8 = target: T5, USP8 (UniProt P40818)
T5 sequence (whole entry): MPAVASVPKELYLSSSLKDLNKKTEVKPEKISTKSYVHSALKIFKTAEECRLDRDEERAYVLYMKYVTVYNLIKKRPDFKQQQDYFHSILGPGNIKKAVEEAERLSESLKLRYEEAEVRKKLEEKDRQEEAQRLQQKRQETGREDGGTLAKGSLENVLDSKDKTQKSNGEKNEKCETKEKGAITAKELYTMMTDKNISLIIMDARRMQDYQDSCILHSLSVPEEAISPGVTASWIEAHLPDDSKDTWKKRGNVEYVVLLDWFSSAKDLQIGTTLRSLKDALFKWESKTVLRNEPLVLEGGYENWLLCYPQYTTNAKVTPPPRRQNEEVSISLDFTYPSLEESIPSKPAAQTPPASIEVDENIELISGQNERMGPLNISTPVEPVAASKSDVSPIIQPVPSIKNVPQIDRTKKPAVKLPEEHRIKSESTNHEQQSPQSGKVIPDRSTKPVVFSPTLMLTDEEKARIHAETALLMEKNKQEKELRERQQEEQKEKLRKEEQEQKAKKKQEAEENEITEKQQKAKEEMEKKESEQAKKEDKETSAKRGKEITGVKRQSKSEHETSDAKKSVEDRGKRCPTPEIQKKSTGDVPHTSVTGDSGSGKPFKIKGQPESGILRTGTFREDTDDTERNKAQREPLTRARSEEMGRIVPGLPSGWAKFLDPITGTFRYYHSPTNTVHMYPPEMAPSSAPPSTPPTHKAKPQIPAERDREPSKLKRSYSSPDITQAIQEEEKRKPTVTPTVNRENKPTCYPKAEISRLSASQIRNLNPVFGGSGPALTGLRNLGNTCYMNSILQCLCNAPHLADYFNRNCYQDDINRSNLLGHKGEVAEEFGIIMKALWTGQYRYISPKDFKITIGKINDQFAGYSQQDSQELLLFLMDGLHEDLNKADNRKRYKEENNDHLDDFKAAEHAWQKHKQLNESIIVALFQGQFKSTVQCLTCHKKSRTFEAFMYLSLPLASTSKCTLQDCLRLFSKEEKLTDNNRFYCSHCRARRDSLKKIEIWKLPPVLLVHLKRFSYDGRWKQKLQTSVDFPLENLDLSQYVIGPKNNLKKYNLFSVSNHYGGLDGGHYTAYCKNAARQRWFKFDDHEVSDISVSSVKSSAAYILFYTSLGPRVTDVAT
How it was run: as §1

USP9X = USP9X (UniProt Q93008)
How it was run: as §1

UniProt O00487 = target: UniProt O00487
How it was run: as §1

Measured: log2 ratio of Biotin-Ahx-Ub-VS probe labelling

Sequence of USP46 (P62068 whole entry): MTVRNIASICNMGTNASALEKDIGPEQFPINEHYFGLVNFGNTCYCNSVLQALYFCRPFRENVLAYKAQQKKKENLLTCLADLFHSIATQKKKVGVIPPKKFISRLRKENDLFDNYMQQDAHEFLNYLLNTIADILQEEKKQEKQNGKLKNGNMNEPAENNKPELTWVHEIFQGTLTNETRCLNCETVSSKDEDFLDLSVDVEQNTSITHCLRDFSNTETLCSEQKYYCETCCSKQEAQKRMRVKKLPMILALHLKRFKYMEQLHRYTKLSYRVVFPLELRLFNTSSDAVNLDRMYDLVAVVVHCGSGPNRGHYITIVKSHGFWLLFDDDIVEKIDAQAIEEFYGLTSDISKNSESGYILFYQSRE
Sequence of USP54 (Q70EL1 whole entry): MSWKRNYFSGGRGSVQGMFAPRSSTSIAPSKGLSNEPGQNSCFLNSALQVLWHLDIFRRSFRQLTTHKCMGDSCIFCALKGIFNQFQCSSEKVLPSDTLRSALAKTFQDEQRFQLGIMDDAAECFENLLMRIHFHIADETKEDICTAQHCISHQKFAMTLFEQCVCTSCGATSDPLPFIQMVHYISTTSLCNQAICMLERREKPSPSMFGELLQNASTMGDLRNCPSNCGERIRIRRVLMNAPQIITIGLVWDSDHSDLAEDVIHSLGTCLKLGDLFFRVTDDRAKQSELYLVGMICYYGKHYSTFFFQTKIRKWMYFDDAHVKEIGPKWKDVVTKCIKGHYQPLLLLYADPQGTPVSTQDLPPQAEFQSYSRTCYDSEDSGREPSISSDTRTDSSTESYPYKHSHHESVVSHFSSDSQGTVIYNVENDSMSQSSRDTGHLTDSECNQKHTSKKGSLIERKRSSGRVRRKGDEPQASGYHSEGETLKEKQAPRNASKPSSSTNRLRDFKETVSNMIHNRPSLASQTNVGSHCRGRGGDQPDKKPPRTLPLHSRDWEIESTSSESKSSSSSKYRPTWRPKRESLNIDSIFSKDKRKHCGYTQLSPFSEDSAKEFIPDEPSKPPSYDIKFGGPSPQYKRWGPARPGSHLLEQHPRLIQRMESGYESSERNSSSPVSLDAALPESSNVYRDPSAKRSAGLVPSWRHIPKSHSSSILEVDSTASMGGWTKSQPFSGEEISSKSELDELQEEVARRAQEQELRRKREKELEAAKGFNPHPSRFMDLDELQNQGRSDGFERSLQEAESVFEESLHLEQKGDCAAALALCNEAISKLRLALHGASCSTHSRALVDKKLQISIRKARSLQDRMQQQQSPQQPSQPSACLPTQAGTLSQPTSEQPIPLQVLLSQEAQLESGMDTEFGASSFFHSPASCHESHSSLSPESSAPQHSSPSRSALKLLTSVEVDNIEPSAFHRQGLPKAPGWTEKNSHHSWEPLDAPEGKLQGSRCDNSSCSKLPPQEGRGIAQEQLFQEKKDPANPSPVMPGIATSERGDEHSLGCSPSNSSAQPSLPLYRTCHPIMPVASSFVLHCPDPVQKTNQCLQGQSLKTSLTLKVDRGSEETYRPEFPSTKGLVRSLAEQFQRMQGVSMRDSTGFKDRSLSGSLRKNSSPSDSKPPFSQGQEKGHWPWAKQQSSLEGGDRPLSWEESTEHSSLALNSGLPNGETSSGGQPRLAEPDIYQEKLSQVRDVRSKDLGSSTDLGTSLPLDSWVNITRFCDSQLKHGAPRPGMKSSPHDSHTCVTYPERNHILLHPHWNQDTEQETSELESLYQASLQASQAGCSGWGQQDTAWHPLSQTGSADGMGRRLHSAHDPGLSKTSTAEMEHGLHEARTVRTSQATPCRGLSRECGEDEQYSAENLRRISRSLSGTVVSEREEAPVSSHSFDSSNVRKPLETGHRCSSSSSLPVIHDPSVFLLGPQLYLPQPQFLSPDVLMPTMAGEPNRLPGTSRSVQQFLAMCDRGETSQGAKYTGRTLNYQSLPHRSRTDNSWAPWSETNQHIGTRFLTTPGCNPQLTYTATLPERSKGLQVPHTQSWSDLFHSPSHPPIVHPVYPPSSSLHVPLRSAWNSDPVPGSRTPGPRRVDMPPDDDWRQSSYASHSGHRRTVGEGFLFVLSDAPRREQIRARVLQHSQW
Sequence of USP9X (Q93008 whole entry): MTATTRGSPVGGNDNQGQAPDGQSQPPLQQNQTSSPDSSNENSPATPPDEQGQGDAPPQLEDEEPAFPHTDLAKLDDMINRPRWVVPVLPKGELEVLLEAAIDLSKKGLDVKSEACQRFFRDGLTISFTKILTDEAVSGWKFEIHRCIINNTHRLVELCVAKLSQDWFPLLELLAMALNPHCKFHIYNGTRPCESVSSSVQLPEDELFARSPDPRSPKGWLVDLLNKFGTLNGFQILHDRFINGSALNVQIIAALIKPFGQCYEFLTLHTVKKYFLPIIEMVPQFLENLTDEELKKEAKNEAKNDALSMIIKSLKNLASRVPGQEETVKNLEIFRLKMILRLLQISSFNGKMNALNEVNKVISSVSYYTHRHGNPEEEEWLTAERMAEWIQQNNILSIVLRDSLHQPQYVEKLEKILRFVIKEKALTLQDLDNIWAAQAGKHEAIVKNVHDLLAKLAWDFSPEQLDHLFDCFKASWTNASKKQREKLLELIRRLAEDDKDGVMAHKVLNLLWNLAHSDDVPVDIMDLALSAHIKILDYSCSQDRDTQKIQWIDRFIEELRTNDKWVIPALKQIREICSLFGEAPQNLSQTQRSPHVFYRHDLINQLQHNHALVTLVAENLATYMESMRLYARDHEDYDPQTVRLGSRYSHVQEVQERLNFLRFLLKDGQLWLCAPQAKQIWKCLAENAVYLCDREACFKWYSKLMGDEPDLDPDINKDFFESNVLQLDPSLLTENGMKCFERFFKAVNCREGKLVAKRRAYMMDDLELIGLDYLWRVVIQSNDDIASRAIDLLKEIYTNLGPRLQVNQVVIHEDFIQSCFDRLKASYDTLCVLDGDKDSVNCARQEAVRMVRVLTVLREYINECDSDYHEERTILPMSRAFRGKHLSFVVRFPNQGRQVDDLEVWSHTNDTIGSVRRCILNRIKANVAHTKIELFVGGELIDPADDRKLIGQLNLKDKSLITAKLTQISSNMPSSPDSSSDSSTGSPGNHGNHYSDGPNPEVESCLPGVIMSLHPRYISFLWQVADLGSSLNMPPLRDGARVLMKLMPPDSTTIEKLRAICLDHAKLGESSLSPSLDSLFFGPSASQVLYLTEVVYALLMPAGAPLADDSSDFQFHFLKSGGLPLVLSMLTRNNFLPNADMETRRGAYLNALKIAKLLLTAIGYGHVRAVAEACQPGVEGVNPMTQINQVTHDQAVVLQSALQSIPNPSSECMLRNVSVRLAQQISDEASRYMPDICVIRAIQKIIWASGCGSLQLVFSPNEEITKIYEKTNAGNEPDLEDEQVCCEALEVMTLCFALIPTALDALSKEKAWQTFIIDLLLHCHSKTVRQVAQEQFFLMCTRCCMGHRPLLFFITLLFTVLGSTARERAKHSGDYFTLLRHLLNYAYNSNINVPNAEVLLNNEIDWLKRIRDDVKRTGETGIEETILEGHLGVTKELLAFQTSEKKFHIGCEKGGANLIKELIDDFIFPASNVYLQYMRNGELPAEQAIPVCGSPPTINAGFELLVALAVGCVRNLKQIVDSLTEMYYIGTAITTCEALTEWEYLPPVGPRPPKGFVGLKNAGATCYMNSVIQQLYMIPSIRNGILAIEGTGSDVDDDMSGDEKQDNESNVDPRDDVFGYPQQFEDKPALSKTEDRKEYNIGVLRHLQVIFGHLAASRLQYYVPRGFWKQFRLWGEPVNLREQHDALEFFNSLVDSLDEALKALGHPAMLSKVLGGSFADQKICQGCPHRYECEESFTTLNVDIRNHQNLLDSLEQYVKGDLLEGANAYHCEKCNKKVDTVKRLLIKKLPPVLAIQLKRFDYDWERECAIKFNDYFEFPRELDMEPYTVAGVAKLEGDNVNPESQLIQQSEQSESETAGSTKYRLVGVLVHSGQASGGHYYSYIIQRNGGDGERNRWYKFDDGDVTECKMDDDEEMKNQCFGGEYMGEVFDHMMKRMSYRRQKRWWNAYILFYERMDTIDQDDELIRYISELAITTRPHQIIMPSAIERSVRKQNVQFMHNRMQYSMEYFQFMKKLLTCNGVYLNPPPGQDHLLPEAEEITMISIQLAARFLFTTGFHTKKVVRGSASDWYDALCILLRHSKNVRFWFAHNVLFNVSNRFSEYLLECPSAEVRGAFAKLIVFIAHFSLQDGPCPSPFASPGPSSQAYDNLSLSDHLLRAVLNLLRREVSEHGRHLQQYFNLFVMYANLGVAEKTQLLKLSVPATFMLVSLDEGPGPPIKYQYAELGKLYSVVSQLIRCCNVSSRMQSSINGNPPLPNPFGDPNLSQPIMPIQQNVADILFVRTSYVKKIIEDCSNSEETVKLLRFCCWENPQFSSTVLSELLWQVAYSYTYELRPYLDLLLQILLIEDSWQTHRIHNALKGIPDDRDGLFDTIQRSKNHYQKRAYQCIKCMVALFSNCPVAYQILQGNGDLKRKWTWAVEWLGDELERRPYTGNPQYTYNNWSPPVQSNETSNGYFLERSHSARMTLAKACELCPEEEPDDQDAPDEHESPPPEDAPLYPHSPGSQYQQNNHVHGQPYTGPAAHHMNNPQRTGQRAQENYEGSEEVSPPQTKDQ
Sequence of UniProt O00487 (O00487 whole entry): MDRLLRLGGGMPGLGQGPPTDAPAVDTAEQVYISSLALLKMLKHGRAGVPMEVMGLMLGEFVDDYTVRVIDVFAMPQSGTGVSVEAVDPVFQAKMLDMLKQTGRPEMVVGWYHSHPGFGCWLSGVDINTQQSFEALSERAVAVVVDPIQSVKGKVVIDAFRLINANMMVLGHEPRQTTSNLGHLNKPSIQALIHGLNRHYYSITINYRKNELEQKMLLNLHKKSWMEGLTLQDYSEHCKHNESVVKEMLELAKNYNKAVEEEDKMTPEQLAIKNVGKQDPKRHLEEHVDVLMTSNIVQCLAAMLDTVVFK

O=C(CCl)NCCc1ccc2c(c1)OCCO2
inactive: USP42 0.217 | USP46 0.147 | USP47 0.109 | USP48 -0.413 | USP5 -0.336 | USP54 0.647 | USP7 -0.433 | USP8 0.0104 | USP9X -0.26 | UniProt O00487 -0.093
